# Source: PubChem BioAssay
# FBPA Giardia inh: inhibitors of Giardia lamblia fructose-1,6-bisphosphate aldolase | A8B2U2 | purified Giardia FBPA | hit rate 0.71% among 290,000 | Potency, µM (series often up to 59.6 µM), without a hit: top-dose activity, negative = inhibition, most hits filed as inhibitors; also: potency is read from the fitted curve at half-maximal effect; % is scaled to controls: 0 for no effect and ±100 for the full control effect; nearly all actives have a fitted effect of over 55% in size
#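 40 nM FBPA preincubated 10 min at RT with compound (up to 57.5 uM final), then substrate plus GAPDH/TPI/NAD/arsenate coupling and diaphorase/resazurin added. Fluorescence read after 20 min at RT, 525/598 nm.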
# Cycloheximide cs: counter-screen for Shiga toxin inhibitors: cycloheximide protein synthesis inhibition; AID 2314; hit rate 12% among 300,000; cell reporter, cycloheximide protein synthesis inhibition counterscreen; max response, %; in the data active = max response mostly above about 13%, no sharp cut-off; inactive = mostly below about 14%; also: read at 38.3 µM for the half of the compounds with a filed dose; 0% is about no effect
# LmPK inhibitor: LmPK (Leishmania mexicana) enzyme inhibition. purified LmPK, Kinase-Glo ATP luminescence, 1 h. Potency, µM (top dose mostly 57.5 µM), for the others: top-dose activity change, negative = inhibition, most hits filed as inhibitors. hit rate 0.37% among 290,000; also: potency is read from the fitted curve at half-maximal effect; % is scaled to controls: 0 for no effect and ±100 for the full control effect
# Target sequence (Q27686 whole entry, looked up): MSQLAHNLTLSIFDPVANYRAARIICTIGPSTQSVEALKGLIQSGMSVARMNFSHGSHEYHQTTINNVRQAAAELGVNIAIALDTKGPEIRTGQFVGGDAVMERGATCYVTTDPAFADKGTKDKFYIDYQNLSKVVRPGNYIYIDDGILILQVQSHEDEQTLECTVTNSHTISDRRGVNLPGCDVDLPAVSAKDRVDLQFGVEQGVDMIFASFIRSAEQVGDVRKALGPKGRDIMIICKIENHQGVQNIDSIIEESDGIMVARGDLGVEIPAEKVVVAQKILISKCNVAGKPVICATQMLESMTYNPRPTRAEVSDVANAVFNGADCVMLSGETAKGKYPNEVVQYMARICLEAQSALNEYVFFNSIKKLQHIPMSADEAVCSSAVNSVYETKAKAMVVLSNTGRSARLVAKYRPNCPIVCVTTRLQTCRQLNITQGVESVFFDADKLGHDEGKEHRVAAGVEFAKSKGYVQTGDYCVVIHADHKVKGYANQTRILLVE
#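 qHTS format; LmPK 0.1 nM; substrates PEP 0.5 mM and ADP 0.1 mM. One-hour room-temperature incubation, then coupled luciferase luminescence; 0.5 nM enzyme wells mark activation.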
# RE007 growth inh: less growth of the S. pombe RE007 Vpr strain | Potency, µM (doses to about 92.2 µM), for the others: at the highest dose activity change, negative = less growth, actives largely listed as inhibitors | S. pombe RE007 Vpr strain, BacTiter-Glo ATP luminescence, 24 h | AID 651644 | hit rate 0.21% among 360,000; active = well fitted falling curve with a large enough effect; inconclusive = small, poorly fitted or top-dose-only effect; inactive = no such curve, though single readings can be large or run the other way; also: potency is read from the fitted curve at half-maximal effect; % is scaled to controls: 0 for no effect and ±100 for the full control effect; nearly all actives have a fitted effect of over 50% in size
#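 Fission yeast strain RE007, carrying one chromosomally integrated HIV-1 vpr copy, was seeded at OD 0.01 in PMG+AL medium with 23 nL pinned compound. After 24 h at 30 °C and 99% humidity, viability was read by BacTiter-Glo luminescence.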
# TbPYK inhibitor: inhibitors of Trypanosoma brucei pyruvate kinase | Q57TT1 | TbPYK enzyme, Kinase-Glo Plus ATP luminescence, 45 min | Potency, µM (doses to about 76.8 µM), inactives show at the top dose activity, negative = inhibition, most hits filed as inhibitors | hit rate 0.12% among 410,000 | AID 624173; also: potency is read from the fitted curve at half-maximal effect; % is scaled to controls: 0 for no effect and ±100 for the full control effect; nearly all actives have a fitted effect of over 50% in size
#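 Luminescence from Kinase-Glo Plus, added after a 45-minute room-temperature reaction, served as the end-point read-out. The enzyme and substrate were preincubated with compound before ADP (130 uM final) initiated turnover. Concentration-effect curves came from normalized qHTS data.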
# Shiga inhibitor: inhibitors of Shiga toxin in Vero cells | Vero cells, Shiga toxin protein synthesis inhibition reporter | inhibition, % at 38.7 µM | hit rate 9.2% among 290,000 | AID 2315; in the data active = inhibition mostly above about 28%, no sharp cut-off; inactive = mostly below about 43%; also: 0% is about no effect
# Starred values were filed as active, the others as inactive; ? = inconclusive; / = no result given; [ ] = another dose, or the depositor's remark. The full list was thinned out, with hits kept by preference. Unless noted, calls follow the shape of the dose curve; as a rule, active = well fitted curve in the direction sought with a large enough effect; inconclusive = small, poorly fitted or top-dose-only effect, or another doubt; inactive = no such curve, though single readings can be large; an effect the other way counts as inactive or inconclusive.
SMILES,FBPA Giardia inh,Cycloheximide cs,LmPK inhibitor,RE007 growth inh,TbPYK inhibitor,Shiga inhibitor
Cc1ccc2[nH]c(C(=O)Nc3ccc(F)cc3)cc2c1,-2%,22*,2%,0%,-17%,/
CN(C)c1ccc(C=C2C(=O)NC(=O)NC2=O)cc1,/,/,/,6%,-26%,/
CS(=O)(=O)N1CCN(c2ccc(NC(=O)C(c3ccccc3)c3ccccc3)cc2)CC1,-11%,-4,4%,4%,-8%,-2
Cc1ccnc(NC(=O)Cn2c(=O)oc3ccccc32)c1,/,20*,4%,11%,-5%,60*
COc1ccc(OC)c(/C=N/NC(=O)Cc2nc3ccccc3[nH]2)c1,10%,-1,1%,-2%,8%,-10
Cc1ccccc1NS(=O)(=O)c1ccc2[nH]cc(C(=O)N3CCCC3)c(=O)c2c1,/,/,/,/,3%,/
CCc1cc(-c2nnn(CCC3COCCO3)c2CC)ccc1-c1cn(Cc2ccccc2)nn1 (configuration not stated),/,/,/,-13%,1%,/
CC(C)Oc1cccc(NC(=O)c2ccccc2C(F)(F)F)c1,/,/,/,/,2%[157 µM],/
Cc1cc(NC(=O)c2cccc(C(=O)Nc3cc(C)on3)n2)no1,-10%,-6,1%,31%,0%,12
CC1(c2nnc(-c3ccc(F)cc3)o2)CC(c2ccc(Cl)cc2)=NO1 (configuration not stated),-6%,-5,10%,11%,-7%,-3
CC1=C(C)CC(C(=O)NNC(=O)c2ccccc2)C(C(=O)O)C1 (configuration not stated),0%,24*,-8%,0%,-1%,79*
CCOc1ccc(/C=N/NC(=S)NC2CC3CCC2C3)cc1 (configuration not stated),0%,3,4%,-16%,-2%,11
CC(C)(C)OC(=O)N[C@H]1C=C[C@@H](OC(=O)CC(=O)OCC(F)(F)F)C1,/,/,/,-10%,0%,/
COc1ccccc1OCc1ccc(C(=O)Nc2ccccc2F)cc1,0%,6.7*,-6%,-5%,-7%,47*
CC1=NN(c2ccccc2)C(=O)/C1=C/c1c(O)n(-c2ccc(F)cc2)[nH]c1=O,5%,24*,-3%,-7%,-3%,-7
CC(=O)ON=C1C=CC(=C(C#N)c2ccccc2)C=C1,/,/,/,4µM*,?,/
COc1ccc(/C(N)=C/C(=O)C(C)(C)C)cc1,2%,19*,-3%,9%,-5%,60
Cc1ccc(SCCC(=O)NCCSCc2ccco2)cc1,-1%,-2,0%,4%,-14%,25
CCC(=O)N1CCc2cc(S(=O)(=O)NC(C(=O)NCc3ccc(OC)cc3)C(C)C)ccc21 (configuration not stated),/,/,/,/,2%,/
O=[N+]([O-])c1cc(-c2ccc(C(=S)N3CCOCC3)o2)ccc1Cl,?,31*,-20%,-18%,?,55*
O=C(O)C1CCCCC1C(=O)NCCc1ccc(F)cc1 (configuration not stated),-2%,-2,3%,13%,6%,-4
COc1ccccc1C(=O)NCC(=O)N1CCN(c2ncccn2)CC1,/,/,/,-13%,-10%,/
CCOC(=O)C1(CCc2ccccc2)CCN(C(=O)CCc2cnccn2)CC1,2%,24*,-2%,-9%,-7%,55*
O=C(NCc1ccc2c(c1)OCO2)O[C@@H]1C(=O)c2cc(Br)ccc2O[C@H]1c1ccc2c(c1)OCO2,-4%,/,/,/,/,/
CCOC(=O)c1cc(NC(=O)Nc2cc(C)ccn2)c(C)nc1C,13%,14,4%,-2%,5%,39*
SMILES,FBPA Giardia inh,Cycloheximide cs,LmPK inhibitor,RE007 growth inh,TbPYK inhibitor,Shiga inhibitor
CCOC(=O)[C@@H]1[C@H]2COc3cc(OC)ccc3[C@@H]2N2C(=O)N(c3ccc(Cl)cc3)C(=O)[C@@]12C,-4%,16*,-1%,1%,97%,29*
Cc1cccc(NC(=S)N2CCC(NC(=O)c3cccc(F)c3)CC2)c1,-3%,-2,-4%,10%,-9%,-9
COc1ccc(OCc2nnc(SCC(=O)NC3CCCCC3)o2)cc1,2%,10,2%,0%,8%,30*
O=C(O)Cn1c(-c2ccccn2)nc2ccccc21,-20%,32*,-2%,0%,3%,46*
COc1ccccc1N1CCN(/N=C/c2cccc(OC)c2OC)CC1,2%,15*,2%,-14%,3%,61*
N#Cc1ccc(C(=O)N2CCCCC2c2cc(C(=O)Nc3ccccc3Cl)no2)cc1 (configuration not stated),/,/,/,-10%,0%,/
CC(C)C(=O)N1CCC(Cc2ccccc2)CC1,15%,-3,-1%,16%,-1%,-10
CCOc1ccc(N=C2NC(=O)CS2)cc1,-7%,-4,8%,12%,4%,/
Nc1nc(Nc2ccccc2)nc(NCc2ccccc2)c1[N+](=O)[O-],-10%,9,2%,8%,3%,-2
O=C(Nc1ccc2[nH]ncc2c1)c1cccc(F)c1,-1%,29*,-3%,13%,-4%,65*
CC(C)c1ccc(NC(=O)Nc2nc(C(N)CCc3ccccc3)cs2)cc1 (configuration not stated),/,/,/,-13%[18.4 µM],-7%,/
O/N=C/c1cn(-c2ccc(Cl)cc2)nn1,7%,37*,-5%,-13%,0%,49
CC(/C=N/Nc1nc(C)cc(=O)[nH]1)=C\c1ccccc1,-15%,42*,-2%,2%,-1%,60*
CC(C)CN=c1cc(-c2ccccc2)oc2ccc(Cl)cc12,2%,35*,0%,-14%,-10%,70
CCCC(=O)Nc1nnc(-c2ccc3c(c2)OCCO3)o1,-20%,31*,-2%,2%,3%,58*
O=C(Nc1nccs1)c1ccc(N2C(=O)C3CCCCC3C2=O)cc1 (configuration not stated),2%,37*,-6%,2%,-2%,70*
O=C(N/N=C/c1ccoc1)c1ccccc1Br,2%,7,2%,-15%,-2%,2
COc1ccc(N2CCN(C(=O)COC(=O)CNC(=O)c3cccc(OC(F)F)c3)CC2)cc1,/,/,/,-9%,3%,/
COc1cccc2cc(C(=O)NC3CC4CCC3C4)oc12 (configuration not stated),-11%,14*,0%,-25%,-6%,21
Cc1[nH]c2ccccc2c1/C=N/Nc1ccccc1[N+](=O)[O-],-24%,37*,?,-25%,-11%,86*
O=C(Nc1nnc(S(=O)(=O)N2CCCCCC2)s1)c1ccccc1F,-22%,11*,-7%,-15%,0%,18
Cc1c(C(=O)NCC2CCCO2)oc2ccccc12 (configuration not stated),/,/,/,-1%,1%,/
CCN1CCN(C(=S)c2ccc(Cl)cc2)CC1,4µM*,6,-1%,-4%,?,-3
CCOc1ccc(-c2nc(-c3ccc(OC)c(OC)c3)no2)cc1OCC,5%,-3,3%,/,/,-7
CCS(=O)(=O)N1CCN(S(=O)(=O)c2ccc(Cl)s2)CC1,/,-4,-9%,14%,2%,-12
Cc1occc1C(=O)Nc1nccs1,4%,8,-12%,-19%,-10%,34
O=C(Nc1nnc(S(=O)(=O)N2CCOCC2)s1)c1ccccc1Cl,?,-3,-1%,-3%,-2%,-1
